According to PubChem BioAssay (NCATS):
“And” between values parts separate entries of the source, which are not always exact repeats. Equal entries are not always repeated. Records with an inconclusive call do not appear. A call without a number means that no potency is given here. The source made the active and inactive calls. Calls come from the whole dose curve; as a rule, active = well fitted inhibition curve with a large enough effect; inconclusive = small, poorly fitted or top-dose-only effect; inactive = no such curve, though single readings can be large or run the other way.

experiment: Tertiary RLuc qRT-PCR qHTS assay for Zika virus inhibitors (AID 1347169); settings: infected Vero cells, reporter luminescence, 48-72 h; series mostly up to 45.9 µM; note: nearly all actives have a fitted effect of over 55% in size; for activity change, negative = inhibition: top concentration of the series differs between compounds
Description: Avindra Nath, Ph.D., National Institute of Neurological Disorders and Stroke (NINDS), Bethesda, MD
Radhakrishnan Padmanabhan, Ph.D., Georgetown University (GU), Washington D.C.
Zika Virus causes congenital defects, including microcephaly and is associated with Guillain-Barre syndrome, eningoencephalitis and myelitis in infected adult. […] Using a target-based approach, we hope to establish a screening paradigm to uncover novel, cell-active NS2B-NS3 protease (Zika Virus) specific inhibitors from NCATS' collection of small molecules using qHTS.
Four assay panel was created to identify potential Zika Virus inhibitors. Namely, (1) GU unlinked NS2B-NS3 AMC tagged protease qHTS, (2) GU unlinked NS2B-NS3 Rhodamine tagged protease qHTS, (3) NINDS linked NS2B-NS3 AMC tagged protease qHTS, (4) NINDS linked NS2B-NS3 Rhodamine tagged protease qHTS. Identified inhibitors were re-acquired and tested against secondary confirmatory, orthogonal, and counterscreens to exclude nonspecific inhibition.
Early Translation Branch (ETB)
National Center for Advancing Translational Sciences (NCATS), Rockville, MD
National Institute of Health (NIH), Bethesda, Maryland
1536-well recombinant virus ZIKV-RLuc (Cambodian) Assay:
For a follow-up assay, we adapted a high throughput orthogonal assay in 1536-well plate format to use the recombinant virus ZIKV-RLuc, in Vero cells. Briefly, three microL of Vero cells derived from a green monkey cell line, were dispensed Multidrop Dispenser into a solid bottom white 1,536-well plate at a concentration of 1,000 cells per well. The plate was incubated overnight in a CO2 incubator at 37 degrees C. Compounds were delivered as a 23 nL DMSO solution by Kalypsys pintool transfer. Following compound transfer, 2 microL of ZIKV-RLuc was added at an MOI of 1-2 and incubated in a CO2 incubator for 48-72 hrs at 37 degrees C. After sufficient incubation of infected cells in test plates, live cell Renilla luciferase substrate (Promega) was added. The luminescence signal was measured after 1-1.5 hrs exposure to substrate in ViewLux reader.
Potency is the fitted concentration of half-maximal effect.

| SMILES | Potency | activity change, negative = inhibition |
| --- | --- | --- |
| COC(=O)Nc1nc2ccc(C(=O)c3ccccc3)cc2[nH]1 | 829 nM (active) |  |
| O=C(O)c1cn(C2CC2)c2cc(N3CCNCC3)c(F)cc2c1=O | inactive |  |
| COc1ccc(-c2ccc3cc(C(=O)O)ccc3c2)cc1C12CC3CC(CC(C3)C1)C2 |  | -1.33% [at 5.25 µM] (inactive) |
| O=C(O)c1ccc(-n2nc(-c3ccccc3O)nc2-c2ccccc2O)cc1 | 13100 nM (active) |  |
| CNC1CCCN(c2c(F)cc3c(=O)c(C(=O)O)cn(C4CC4)c3c2OC)C1 (stereo unspecified) | inactive |  |
| Nc1nc(=S)c2[nH]cnc2[nH]1 | 4.15 µM (active) and 3.3 µM (active) |  |
| CCn1cc(C(=O)O)c(=O)c2cc(F)c(N3CCNCC3)cc21 | inactive |  |
| COc1c(N2CCNC(C)C2)c(F)cc2c(=O)c(C(=O)O)cn(C3CC3)c12 (stereo unspecified) | inactive |  |
| CCCc1nc(C)c2c(=O)[nH]c(-c3cc(S(=O)(=O)N4CCN(CC)CC4)ccc3OCC)nn12 | inactive |  |
| CC(C)(Sc1cc(C(C)(C)C)c(O)c(C(C)(C)C)c1)Sc1cc(C(C)(C)C)c(O)c(C(C)(C)C)c1 |  | -19.1% [at 0.566 µM] (inactive) |
| Nc1nc(N)c2nc(CNc3ccc(C(=O)NC(CCC(=O)O)C(=O)O)cc3)cnc2n1 (stereo unspecified) | inactive |  |
